The supplement of paper PMC13380429
Values without a mark were called inactive.

Tested on: Vero E6 infected with SARS-CoV-2
Assay: inhibition of SARS-CoV-2 cytopathic effect; higher = more antiviral protection, active = above 15
Conditions: 48 h

| Compound | inhibition of SARS-CoV-2 cytopathic effect (1 nM) [%] | inhibition of SARS-CoV-2 cytopathic effect (8.33 nM) [%] | inhibition of SARS-CoV-2 cytopathic effect (100 nM) [%] | inhibition of SARS-CoV-2 cytopathic effect (833.33 nM) [%] | inhibition of SARS-CoV-2 cytopathic effect (10000 nM) |
| --- | --- | --- | --- | --- | --- |
| CCOc1nc2cccc(C(=O)O)c2n1Cc1ccc(-c2ccccc2-c2nnn[nH]2)cc1 [candesartan] | -1.63 | -2.91 | -3.25 | -3.84 | -1.38% |
| CNC(=O)c1ccccc1Nc1nc(Nc2ccc(N3CCOCC3)cc2OC)ncc1Cl | -0.14 | -2.52 | -2.14 | -3.76 | -10.9% |
| NCC(CC(=O)O)c1ccc(Cl)cc1 (stereo not given) [baclofen] | -0.225 | -1.56 | -2.14 | 0.04 | -0.06% |
| CC(=O)O[C@]1(C(C)=O)CC[C@H]2[C@@H]3C=C(Cl)C4=CC(=O)CC[C@]4(C)[C@H]3CC[C@@]21C [chlormadinone-acetate] | -13.3 | -12.7 | -10.2 | -13.4 | -13% |
| Cc1ccc(-c2nn(C(C)(C)CNC(=O)c3ncccc3C)c3ncnc(N)c23)cc1 [WEHI-345-analog] | 0.48 | 1.39 | -0.26 | 0.47 | -2.28% |
| Oc1cc(CNC(=S)/C=C/c2cc(O)c(O)c(Br)c2)cc(O)c1O | 0.9 | 0.99 | 2.87 | 5.44 | 19.8% (active) |
| O=C1c2cccc(O)c2C(=O)c2c(O)cccc21 [dantron] | -2.75 | -3.39 | -1.6 | -0.79 | 0.11% |
| C[N+](C)(C)CC(O)CC(=O)[O-] (stereo not given) [carnitine-(D/L)] | -1.88 | -0.98 | 0.43 | 3.52 | 5.12% |
| CC(=O)c1c(C)c2cnc(Nc3ccc(N4CCNCC4)cn3)nc2n(C2CCCC2)c1=O [palbociclib] | 2.16 | 0.47 | -4.3 | -0.35 | 5.01% |
| O=C(O)c1ccc(-n2nc(-c3ccccc3O)nc2-c2ccccc2O)cc1 [deferasirox] | -0.67 | -4.22 | -1.32 | -1.58 | 0.43% |
| CC(C)(N)Cc1ccccc1 [phentermine] | 2.16 | 1.33 | 2.37 | 3.73 | 1.23% |
| CC[N+](CC)(CC(=O)Nc1c(C)cccc1C)Cc1ccccc1 [denatonium-benzoate] | -0.9 | -3.36 | -2.46 | -1.56 | -0.4% |
| C[C@]12N[C@H](Cc3ccccc31)c1ccccc12 [dizocilpine-(-)] | 1.97 | 1.82 | 1.33 | 1.1 | -0.44% |
| CC(C(=O)O)c1ccc2c(c1)Cc1ccccc1-2 (stereo not given) [cicloprofen] | 1 | 0.42 | 2.68 | 1.95 | 4.16% |
| CCn1c2ccccc2c2cc(CNC)ccc21 | 4.22 | 4.54 | -0.29 | -0.75 | -3.22% |
| COc1ccc(CN(C(=O)[C@@H](N)Cc2c(C)cc(C(N)=O)cc2C)[C@@H](C)c2ncc(-c3ccccc3)[nH]2)cc1C(=O)O [eluxadoline] | 2.78 | 1.84 | 0.96 | 1.03 | 1.03% |
| CCn1cc(C(=O)O)c(=O)c2cc(F)c(N3CCNCC3)cc21 [norfloxacin] | 2.7 | 2.29 | 3.02 | -0.29 | 3.46% |
| N#C/C(=C1/SC[C@@H](c2ccc(Cl)cc2Cl)S1)n1ccnc1 [luliconazole] | 1 | 1.92 | 2.17 | 1.1 | 3.29% |
| CC[C@@H]1/C=C(\C)C[C@H](C)C[C@H](OC)[C@H]2O[C@@](O)(C(=O)C(=O)N3CCCC[C@H]3C(=O)O[C@H](/C(C)=C/[C@@H]3CC[C@@H](O)[C@H](OC)C3)[C@H](C)[C@@H](O)CC1=O)[C@H](C)C[C@@H]2OC [ascomycin] | 1.02 | 2.65 | 2.8 | 2.76 | 1.33% |
